# Test results reported in PubChem BioAssay (EPA / NIEHS).
# The source made the active and inactive calls. The calls were made as follows, unless noted: active = hit-call score of the fitted dose curve at least 0.9, where 1 is the maximum; inactive = score below 0.9.
# Biological target: Cytochrome P450 2C18 (Homo sapiens) (UniProt P33260)
# Assay: NVS_ADME_hCYP2C18: NovaScreen (NVS) CYP450-related Enzyme Activity (ADME) Assay for human CYP2C18 (AID 2283103)
# Outline: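 Cell-free recombinant human CYP2C18 with fluorogenic substrate; fluorescence intensity read 0.5 h after dosing. Single-point screen at 10 uM in duplicate, then concentration-response up to 20 uM; loss of signal fitted against acetonitrile baseline.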
# Sequence of Cytochrome P450 2C18 (Homo sapiens) (P33260 whole entry, looked up): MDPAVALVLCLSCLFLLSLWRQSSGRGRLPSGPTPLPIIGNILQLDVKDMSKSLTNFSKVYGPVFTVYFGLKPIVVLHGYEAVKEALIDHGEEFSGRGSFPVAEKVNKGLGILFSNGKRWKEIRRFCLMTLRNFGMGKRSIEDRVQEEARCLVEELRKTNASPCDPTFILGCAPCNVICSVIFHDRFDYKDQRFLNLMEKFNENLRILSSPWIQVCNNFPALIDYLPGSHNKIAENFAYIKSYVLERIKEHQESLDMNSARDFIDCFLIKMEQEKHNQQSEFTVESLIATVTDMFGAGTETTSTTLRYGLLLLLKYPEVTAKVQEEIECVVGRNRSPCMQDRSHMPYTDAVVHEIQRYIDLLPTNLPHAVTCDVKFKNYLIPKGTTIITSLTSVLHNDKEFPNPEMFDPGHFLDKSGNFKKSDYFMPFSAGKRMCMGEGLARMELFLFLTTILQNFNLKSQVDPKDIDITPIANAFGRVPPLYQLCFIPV
SMILES,outcome,AC50
S=C1NCCN1,inactive,–
CSC1=N[C@@](C)(c2ccccc2)C(=O)N1Nc1ccccc1,–,5.62 µM (active)
COc1ccc(C(=CC(=O)N2CCOCC2)c2ccc(Cl)cc2)cc1OC,–,7 µM (active)
C=C(C)[C@H]1Cc2c(ccc3c2O[C@@H]2COc4cc(OC)c(OC)cc4[C@@H]2C3=O)O1,–,2.62 µM (active)
CON=C(C(=O)OC)c1ccccc1CON=C(C)c1cccc(C(F)(F)F)c1,–,1.21 µM (active)
CC(C)=CC1C(C(=O)OCN2C(=O)C3=C(CCCC3)C2=O)C1(C)C (stereo not given),–,4.3 µM (active)

# Biological target: human CYP2D6, CYP2D6 (gene 1565) (UniProt P10635)
# Assay: NVS_ADME_hCYP2D6: NovaScreen (NVS) CYP450-related Enzyme Activity (ADME) Assay for human CYP2D6 (AID 2283107; active = hit-call score of the fitted dose curve at least 0.9, where 1 is the maximum)
# Outline: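 Cell-free assay using recombinant human CYP2D6 expressed in insect cells, with a fluorogenic substrate read after 1 h. Primary screen in duplicate at 10 uM; actives followed up in concentration series. Loss of signal fitted relative to acetonitrile.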
# Sequence of human CYP2D6, CYP2D6 (gene 1565) (P10635 whole entry, looked up): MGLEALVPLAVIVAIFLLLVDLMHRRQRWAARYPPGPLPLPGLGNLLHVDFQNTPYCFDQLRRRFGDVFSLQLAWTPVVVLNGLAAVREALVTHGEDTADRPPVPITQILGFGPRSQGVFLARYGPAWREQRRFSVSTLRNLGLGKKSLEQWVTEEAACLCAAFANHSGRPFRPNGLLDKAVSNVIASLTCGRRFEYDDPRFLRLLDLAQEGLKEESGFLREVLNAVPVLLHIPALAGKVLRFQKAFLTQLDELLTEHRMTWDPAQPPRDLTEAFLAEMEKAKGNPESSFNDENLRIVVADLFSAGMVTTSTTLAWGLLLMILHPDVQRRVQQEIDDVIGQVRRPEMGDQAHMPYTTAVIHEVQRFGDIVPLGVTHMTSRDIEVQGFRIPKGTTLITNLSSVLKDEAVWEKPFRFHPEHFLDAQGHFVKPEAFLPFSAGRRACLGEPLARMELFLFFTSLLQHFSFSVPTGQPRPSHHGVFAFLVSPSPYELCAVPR
SMILES,outcome,AC50
COP(=O)(OC)OC(Br)C(Cl)(Cl)Br (stereo not given),inactive,–
CSc1nnc(C(C)(C)C)c(=O)n1N,inactive,–
CN(C)[C@@H]1C(=O)C(C(N)=O)=C(O)[C@@]2(O)C(=O)C3=C(O)c4c(O)cccc4[C@@](C)(O)[C@H]3[C@H](O)[C@@H]12,inactive,–
CCCSP(=O)(OCC)SCCC,–,7.87 µM (active)
